Source: PubChem
PPARg SRC-3 ag – PPARgamma-driven SRC-3 recruitment agonism | AID 731 | 200,000 compounds, 0.26% hits | activation, % at 8 µM | P37231 | biochemical PPARgamma/SRC-3 coactivator recruitment assay; in the data active = activation above about 23%;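 also: 0% = DMSO and 100% = reference agonist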
Target sequence (P37231 whole entry, looked up): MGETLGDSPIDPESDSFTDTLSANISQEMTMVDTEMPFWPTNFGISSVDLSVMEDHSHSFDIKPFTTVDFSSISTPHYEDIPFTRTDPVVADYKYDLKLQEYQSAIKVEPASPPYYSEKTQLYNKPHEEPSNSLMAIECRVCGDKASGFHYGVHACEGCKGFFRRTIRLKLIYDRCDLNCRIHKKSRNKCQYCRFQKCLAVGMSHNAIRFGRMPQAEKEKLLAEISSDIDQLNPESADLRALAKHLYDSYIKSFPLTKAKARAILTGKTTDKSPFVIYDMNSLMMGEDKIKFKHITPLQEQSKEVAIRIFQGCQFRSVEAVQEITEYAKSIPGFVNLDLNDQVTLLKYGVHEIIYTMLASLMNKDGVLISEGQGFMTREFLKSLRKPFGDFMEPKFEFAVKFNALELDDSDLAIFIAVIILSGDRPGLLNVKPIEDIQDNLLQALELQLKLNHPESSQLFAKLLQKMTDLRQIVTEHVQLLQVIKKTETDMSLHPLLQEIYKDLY
SRC3 TRFRET art – counter-screen for PPARgamma SRC-3 recruitment agonists: TR-FRET artefact; 99,000 compounds, 0.39% hits; PPARgamma/SRC-3 format; active compounds read high; TR-FRET ratio at 8 µM; AID 1048
PPARg SRC1 recr – promotes SRC-1 coactivator recruitment by human PPARgamma; P37231; PPARgamma-SRC-1 coactivator recruitment biochemical assay; activation, % at 8 µM; 200,000 compounds, 0.41% hits; AID 631; in the data active = activation above about 19%;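 also: 0% = DMSO and 100% = reference agonist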
SRC1 TRFRET art – flags TR-FRET format artefacts in PPARgamma SRC-1 recruitment agonist screen | AID 1051 | TR-FRET detection artefact counter-screen, emission ratio; active compounds read high | 99,000 compounds, 0.34% hits | TR-FRET ratio at 8 µM; in the data active = TR-FRET ratio above about 2300
TR-FRET SRC-2 ct – flags TR-FRET format artefacts in PPARgamma SRC-2 recruitment agonist screen. 200,000 compounds, 0.4% hits. TR-FRET ratio at 8 µM. TR-FRET artefact counter-screen; active compounds read high. AID 1049
PPARg SRC2 recr – PPARgamma-driven SRC-2 recruitment agonism; 200,000 compounds, 0.34% hits; PPARgamma LBD-SRC-2 recruitment, biochemical; activation, % at 8 µM; P37231; in the data active = activation above about 22%;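 also: 0% = vehicle and 100% = reference agonist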
PPARg SRC2 ag – confirmation of agonists of SRC-2 recruitment by human PPARgamma; shares compounds with PPARg SRC-3 ag; biochemical SRC-2 recruitment by PPARgamma; activation, % at 8 µM; 790 compounds, 52% hits; AID 1297; in the data active = activation above about 22%;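 also: 0% = vehicle alone and 100% = reference agonist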
PPARg SRC1 conf – confirmation of agonists of SRC-1 recruitment by human PPARgamma. shares compounds with PPARg SRC-3 ag. PPARgamma–SRC-1 coactivator recruitment biochemical assay. activation, % at 8 µM. 790 compounds, 43% hits; in the data active = activation above about 20%;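 also: 0% = vehicle wells and 100% = reference agonist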
PPARg SRC3 conf – confirmation of agonists of SRC-3 recruitment by human PPARgamma; shares compounds with PPARg SRC-3 ag; biochemical PPARgamma-SRC-3 coactivator recruitment, agonist mode; activation, % at 8 µM; 790 compounds, 29% hits; AID 1301; in the data active = activation above about 24%;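 also: 0% = vehicle wells and 100% = reference agonist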
An asterisk follows results filed as active; nt = not tested or not shown. Compounds with a hit are over-represented: about 0.9% of the library has one in this group of screens. Rule as the data show it, unless noted: active = TR-FRET ratio above about 2000; inactive = the rest.

SMILES | PPARg SRC-3 ag | SRC3 TRFRET art | PPARg SRC1 recr | SRC1 TRFRET art | TR-FRET SRC-2 ct | PPARg SRC2 recr | PPARg SRC2 ag | PPARg SRC1 conf | PPARg SRC3 conf
CCOC(=O)Cc1nnc(NC(=O)c2cccc(OCC)c2)s1 | 4 | nt | 1 | nt | 1642 | -6 | nt | nt | nt
CC[n+]1ccc(/C=C/c2ccc(N(C)C)cc2)c2ccccc21 | 125* | 4546* | 149* | 4146* | 4436* | 109* | 160* | 119* | 105*
c1ccc(-c2nnsc2-c2nc3ccccc3[nH]2)cc1 | 13 | 1662 | 21* | 2080 | 1693 | 17 | 40* | 34* | 22
O=C(CSc1ccccc1)NCCCN1CCOCC1 | -12 | nt | 4 | nt | 1558 | -3 | nt | nt | nt
CCC(OC(=O)c1cc2sccc2n1C)C(=O)NCC1CCCO1 (stereo not drawn) | 11 | nt | 22* | nt | 1531 | 11 | 12 | 17 | 17
COC(=O)CC1C(=O)NCCN1C(=O)CSc1nc2ccccc2s1 (stereo not drawn) | 5 | 1654 | 2 | 1734 | 1520 | 7 | nt | nt | nt
CC(=O)c1sc(Nc2ccccn2)nc1C | 74* | nt | 53* | nt | 2724* | 48* | 38* | 25* | 26*
CN1CCc2nc3sc(C(=O)NCc4ccccc4)c(N)c3cc2C1 | 16 | 1839 | 13 | 2218 | 1733 | 24* | 6 | 6 | 7
O=C(C/C=N\OCc1ccc([N+](=O)[O-])cc1)Nc1ccc(Br)cc1 | 4 | 1644 | 10 | 1750 | 1423 | -2 | nt | nt | nt
CN(C)/C=C/C(=O)c1ccccc1OCc1cnc(Cl)s1 | 1 | 1557 | -1 | 1821 | 1586 | 5 | nt | nt | nt
C/C(CC(=O)NC(C)(C)C)=N\NC(N)=S | 1 | 1702 | 21* | 2014 | 1781 | 9 | 6 | 2 | 3
COC(=O)c1cccc(NC(=O)/C=C/c2cccc([N+](=O)[O-])c2)c1 | -4 | nt | -4 | nt | 1465 | 0 | nt | nt | nt
Cc1cc(=O)oc2c(C(=O)/C=C\c3cccs3)c(O)ccc12 | -3 | 1335 | 2 | 1766 | 1427 | -1 | nt | nt | nt
CNc1cnn(-c2ccc(C)cc2)c(=O)c1Cl | 9 | nt | -4 | nt | 1515 | -2 | nt | nt | nt
Cc1ccc(/C=C(\C#N)c2nn(-c3ccccc3)c(N)c2C#N)cc1 | -4 | 1337 | -4 | 1776 | 1725 | -3 | nt | nt | nt
Cc1cc(-c2cccc(Br)c2)c(C#N)c(N)n1 | 13 | 2035 | 22* | 2711* | 1927 | 25* | 6 | 8 | 5
COc1ccccc1CC(=O)NNS(=O)(=O)c1ccc([N+](=O)[O-])cc1 | 4 | 1607 | 1 | 1733 | 1425 | 0 | nt | nt | nt
O=C(C1=C(O)C(=O)N(CCN2CCOCC2)C1c1cccnc1)c1cc2ccccc2o1 (stereo not drawn) | 10 | nt | 13 | nt | 1682 | 3 | nt | nt | nt
Cc1ccc(CSc2nc3ccsc3c(=O)n2Cc2ccccn2)cc1 | 5 | 1669 | 1 | 1891 | 1672 | 7 | nt | nt | nt
COc1ccc(C(CC(=O)Nc2ccc(Cl)cc2F)NC(=O)C(F)(F)F)cc1 (stereo not drawn) | 8 | nt | 19* | nt | 1618 | 2 | 4 | 4 | 4
COC(=O)c1sccc1NC(=O)Nc1ccc(Cl)c(Cl)c1 | 14 | nt | 19* | nt | 1921 | 23* | 8 | 2 | 4
CCC(NC(=O)c1ccccc1NC(=O)c1ccco1)C(=O)NC1CCCCC1 (stereo not drawn) | 12 | nt | 11 | nt | 2076* | 25* | 10 | 8 | 4
Cc1cc(C)c(C#N)c(SCc2ccc(F)cc2)n1 | 3 | 1600 | 5 | 1966 | 1549 | 6 | nt | nt | nt
COc1ccc(CCC(=O)OCC(=O)c2cccc(OC)c2)cc1 | 3 | 1569 | 1 | 1765 | 1352 | 2 | nt | nt | nt
